The record followed here is PubChem BioAssay.

The source made the active and inactive calls.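 Rule for the calls, unless noted: active = fluorescence slope higher than the sample average by over 3 SD (cut at about -0.22 in these data, passing the limit was not always enough); inactive = the rest.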

Assay [1] can be described thus: inhibitors of TNFa-induced NFkB p65 translocation, primary screen, imaging, HUVEC, MLSMR starter and 10KST1 sets (AID 438;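 active = inhibition above 20% together with a positive visual image hit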;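 note: compound added about 3h40 before a 20 min TNFalpha stimulation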;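 for inhibition: signal is the nuclear over cytoplasmic p65 intensity ratio per well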). To be noted: HUVEC TNFa-induced p65 nuclear translocation; cell count: measured here: nuclei count (cytotoxicity indicator), at 2.08 µM; inhibition: at 2 µM, stronger effect = higher value, 0% TNFa-plus-vehicle, 100% no-TNFa wells.
A short description of assay [2]: inhibitors of mutant huntingtin aggregation, primary screen, imaging, exon1htt(103Q)mCFP cells, high-content imaging (AID 483;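 active = visual image review flags a hit and inhibition of aggregation exceeds 20%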;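 note: compound exposure lasted 3 days before fixation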;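 for nuclei count: percent of the per-plate median nuclei count of sample wells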). To be noted: exon1htt(103Q)mCFP cell line, aggregate imaging, at 2 µM; inhibition of aggregation: stronger effect = higher value; nuclei count: measured here: cell count, toxicity.
Assay [3] can be described thus: inhibitors of E-selectin induction by TNFa, primary screen, imaging, HUVEC, immunofluorescence, MLSMR starter and 10KST1 sets (AID 487;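 active = visually confirmed hit in the image check and inhibition above 20%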;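 for inhibition: signal is fraction of cell area covered by stained E-selectin grains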;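 for nuclei count: 100% = median nuclei count of all wells on the same plate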). To be noted: HUVEC TNFalpha-induced E-selectin immunofluorescence imaging, at 2 µM; inhibition: stronger effect = higher value; nuclei count: measured here: cell number, toxicity.
The target of assay [4] is Voltage-gated potassium channel subunit beta-2 (Rattus norvegicus) (UniProt P62483). Briefly: KvBeta enzyme negative modulators, primary screen, biochemical, NADPH fluorescence (AID 622).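 Note: slope of raw intensity against log time taken from 70 to 1610 s.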 To be noted: recombinant KvBeta, 4-cyanobenzaldehyde reduction, at 10 µM, stronger effect = higher value.
Voltage-gated potassium channel subunit beta-2 (Rattus norvegicus), sequence (P62483 whole entry, looked up): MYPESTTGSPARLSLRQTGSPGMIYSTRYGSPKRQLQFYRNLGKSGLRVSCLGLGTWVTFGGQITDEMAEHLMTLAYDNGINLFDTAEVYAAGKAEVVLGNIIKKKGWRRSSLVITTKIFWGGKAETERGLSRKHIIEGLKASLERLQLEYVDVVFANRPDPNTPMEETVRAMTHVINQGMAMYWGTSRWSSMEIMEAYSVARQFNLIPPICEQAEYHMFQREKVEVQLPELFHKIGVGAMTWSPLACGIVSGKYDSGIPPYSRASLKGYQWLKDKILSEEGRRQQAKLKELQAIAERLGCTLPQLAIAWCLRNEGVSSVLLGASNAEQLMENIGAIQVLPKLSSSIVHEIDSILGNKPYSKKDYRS
Assay [5] has the same target. Briefly: KvBeta positive modulators, primary screen, biochemical, NADPH fluorescence (AID 623;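 active = NADPH fluorescence slope more negative than the mean of all samples by about 3 SD, 99.7% confidence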;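 note: fluorescence intensity change per second fitted from 20 to 320 s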). Particulars: Recombinant KvBeta, NADPH fluorescence decrease slope, 10 min; at 10 µM; stronger effect = lower value.
In assay [6] the target is Alpha-2C adrenergic receptor (Homo sapiens) (UniProt P18825). Briefly: modulators of alpha2C/GIRK thallium flux, primary screen, cell-based, HEK293 alpha2C/GIRK1/2 (AID 624;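 active = fluorescence slope after compound addition differing from the mean of all screened samples at 99.7% confidence, in either direction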;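 note: slope of fluorescence ratio to pre-addition baseline per second over 15 to 24 s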). Particulars: thallium flux BTC fluorescence, at 10 µM, actives lie on both sides.
Alpha-2C adrenergic receptor (Homo sapiens), sequence (P18825 whole entry, looked up): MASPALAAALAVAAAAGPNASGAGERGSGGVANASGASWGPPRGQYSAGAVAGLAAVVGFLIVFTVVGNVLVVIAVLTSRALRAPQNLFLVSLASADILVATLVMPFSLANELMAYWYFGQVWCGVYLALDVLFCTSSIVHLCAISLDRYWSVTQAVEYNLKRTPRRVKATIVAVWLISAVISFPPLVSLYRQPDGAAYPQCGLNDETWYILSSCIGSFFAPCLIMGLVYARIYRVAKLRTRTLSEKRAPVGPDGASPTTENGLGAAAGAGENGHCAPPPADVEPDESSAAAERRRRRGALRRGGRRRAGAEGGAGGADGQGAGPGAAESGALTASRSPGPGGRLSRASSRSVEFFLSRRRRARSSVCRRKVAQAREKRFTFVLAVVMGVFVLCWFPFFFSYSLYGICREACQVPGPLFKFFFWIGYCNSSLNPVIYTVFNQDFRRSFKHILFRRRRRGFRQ
Assay [7] in a line: inhibitors of Sendai virus-induced IRF3 signaling, primary screen, TLR/RLR signaling modifier project, cell-based, Sendai virus stimulus, luciferase, 10K MLSCN set (AID 602276;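 active = inhibition at or above 50% at 10 µM; inactive = inhibition below 50%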;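 note: firefly luciferase from ISG56 promoter only with Renilla not read in this screen; 0% = Sendai virus plus DMSO and 100% = medium plus DMSO without virus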). Particulars: HEK293 RL24 IRF3 luciferase reporter, at 10 µM, stronger effect = higher value. Background: Reporter assays use an easily measured gene product as a stand-in for the process of interest.
A short description of assay [8]: inhibitors of poly I:C-induced TLR3 signaling, primary screen, cell-based, poly I:C stimulus, luciferase, 10K MLSCN set (AID 602277;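 active = inhibition of the reporter signal at or above 50%; inactive = inhibition below 50%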). To be noted: HEK293-TLR3 RL24 IRF3 luciferase reporter, at 10 µM, stronger effect = higher value.

For orientation: inhibition means the drop in the measured response relative to a control, in per cent. As to `COc1ccc(N2CCN(Cc3cc(=O)oc4cc(C)c(Cl)c(C)c34)CC2)cc1`, the cell count in assay [1] is 604. The inhibition in assay [1] was 0.3% (inactive); in assay [3], 19% (inactive); in assay [7] it was 17.9% (inactive); in assay [8] it was 12% (inactive). Moreover, the inhibition of aggregation in assay [2] is 8.9% (inactive). Also, the nuclei count amounted to 104% in assay [2] and 93.1% in assay [3]. In addition, the fluorescence slope in assay [4] is -0.388 (inactive). Besides, in assay [5], the NADPH fluorescence slope was 1.5e-05 (inactive). Also, the slope in assay [6] was 0.00505 (inactive).

In the case of `O=C(Cn1nc(Cc2cccnc2)c2ccccc2c1=O)NCC1CCCO1` (stereo not given), the cell count in assay [1] was determined as 461. Further, the inhibition is 6.1% (inactive) in assay [1], -96.1% (inactive) in assay [3], 11.5% (inactive) in assay [7] and 29.9% (inactive) in assay [8]. The inhibition of aggregation in assay [2] is 12.1% (inactive). The nuclei count in assay [2] worked out at 69.2%; in assay [3], 115%. In assay [4], the fluorescence slope was -0.553 (inactive). Moreover, in assay [5], the NADPH fluorescence slope is -2.6e-06 (inactive). Moreover, in assay [6], the slope was 0.00713 (inactive).

On to `COc1ccc(C)cc1S(=O)(=O)N1CCN(S(=O)(=O)c2cc(C)ccc2OC)CC1`, for which the cell count in assay [1] worked out at 427. The inhibition is -0.2% (inactive) in assay [1], 17.9% (inactive) in assay [3], -3.93% (inactive) in assay [7] and 9.61% (inactive) in assay [8]. In addition, in assay [2], the inhibition of aggregation was -15.7% (inactive). In addition, the nuclei count in assay [2] was 97.4%; in assay [3], 112%. The fluorescence slope in assay [4] is -0.536 (inactive). Moreover, the NADPH fluorescence slope in assay [5] was -3.9e-05 (inactive). Further, in assay [6], the slope was 0.00449 (inactive).

As to `Nc1ncnc2nc(Sc3ccc(Cl)cc3)[nH]c12`, the cell count in assay [1] was found to be 645. For the same compound, the inhibition is -8.5% (inactive) in assay [1], -12.5% (inactive) in assay [3], 10.1% (inactive) in assay [7] and 12.5% (inactive) in assay [8]. In addition, the inhibition of aggregation in assay [2] was -5.4% (inactive). Besides, the nuclei count in assay [2] and in assay [3] was 108% in each case. Besides, in assay [4], the fluorescence slope is -0.555 (inactive). Also, the NADPH fluorescence slope in assay [5] was -6.5e-06 (inactive). Moreover, the slope in assay [6] was 0.00627 (inactive).

As to `COc1ccc(C(=O)NCCSc2ccccn2)cc1`, the cell count in assay [1] worked out at 778. Also, the inhibition in assay [1] is 4.4% (inactive); in assay [3], 48% (inactive); in assay [7] it was -6.19% (inactive); in assay [8] it was -64.3% (inactive). For the same compound, the inhibition of aggregation in assay [2] was 3.3% (inactive). Also, the nuclei count in assay [2] was 101%; in assay [3], 95%. The fluorescence slope in assay [4] was -0.478 (inactive). Besides, the NADPH fluorescence slope in assay [5] is -6.9e-05 (inactive). The slope in assay [6] is 0.00549 (inactive).

On to `CC1CCN(C(=O)CCNS(=O)(=O)c2ccccc2)CC1`, for which the cell count in assay [1] turned out to be 709. Further, the inhibition is 0.4% (inactive) in assay [1], -149% (inactive) in assay [3], -23.4% (inactive) in assay [7] and -31.3% (inactive) in assay [8]. For the same compound, the inhibition of aggregation in assay [2] is -20.3% (inactive). The nuclei count in assay [2] was 101%; in assay [3] it was 142%. The fluorescence slope in assay [4] is -0.605 (inactive). Moreover, the NADPH fluorescence slope in assay [5] was -2.3e-07 (inactive). Moreover, the slope in assay [6] was 0.00564 (inactive).

For the compound `CCCCCn1c(CN2CCN(C(=O)OCC)CC2)nc2c1c(=O)[nH]c(=O)n2C`, the cell count in assay [1] was 245. Moreover, the inhibition in assay [1] was 0.8% (inactive); in assay [3], 16.4% (inactive); in assay [7], 28.1% (inactive); in assay [8], 19.9% (inactive). Also, the inhibition of aggregation in assay [2] is 10.4% (inactive). Further, the nuclei count came to 105% in assay [2] and 78.3% in assay [3]. For the same compound, the fluorescence slope in assay [4] was -0.564 (inactive). Further, in assay [5], the NADPH fluorescence slope was 7.1e-06 (inactive). Further, the slope in assay [6] is 0.00615 (inactive).

Regarding `CCOC(=O)c1ccc(NCc2nc3ccccc3[nH]2)cc1`, the cell count in assay [1] was found to be 670. The inhibition in assay [1] is -7.9% (inactive); in assay [3], -46% (inactive); in assay [7], -76.1% (inactive); in assay [8] it was -152% (inactive). In addition, the inhibition of aggregation in assay [2] was -14.3% (inactive). Further, the nuclei count in assay [2] is 102%; in assay [3] it was 126%. Also, the fluorescence slope in assay [4] was -0.558 (inactive). Moreover, the NADPH fluorescence slope in assay [5] was 2.8e-05 (inactive). Further, in assay [6], the slope is 0.00739 (inactive).

Take `CC1(C)CC(=O)C(C=Nc2ccc3c(c2)OCO3)=C(O)C1`: the cell count in assay [1] was found to be 329. Besides, the inhibition was 1% (inactive) in assay [1], -252% (inactive) in assay [3], -6.77% (inactive) in assay [7] and -5.98% (inactive) in assay [8]. Also, in assay [2], the inhibition of aggregation was 12.6% (inactive). Moreover, the nuclei count turned out to be 104% in assay [2] and 86.4% in assay [3]. The fluorescence slope in assay [4] was -0.435 (inactive). For the same compound, in assay [5], the NADPH fluorescence slope is -6.8e-05 (inactive). For the same compound, the slope in assay [6] is 0.00387 (inactive).

On to `CC(C)(O)C#Cc1ccc(C(=O)N2CCN(C(=O)c3ccco3)CC2)cc1`, for which the cell count in assay [1] was 547. Further, the inhibition in assay [1] was -7.8% (inactive); in assay [3] it was 45.3% (inactive); in assay [7], 16.5% (inactive); in assay [8], 13.5% (inactive). Moreover, the inhibition of aggregation in assay [2] is -25.3% (inactive). Moreover, the nuclei count in assay [2] turned out to be 121%; in assay [3] it was 133%. For the same compound, the fluorescence slope in assay [4] was -0.51 (inactive). The NADPH fluorescence slope in assay [5] is -3.3e-05 (inactive). In addition, in assay [6], the slope was 0.00463 (inactive).
